# In PubChem BioAssay AID602449 (Sanford-Burnham Center for Chemical Genomics, 2012):
# In all, about 360,000 compounds went through this assay and about 5,000 (1.4%) were called active. For the sample, actives were picked, then their nearest neighbours and some compounds at random. Unmarked numbers belong to inactive results.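 The calls were made as follows: active = inhibition of 50% or more, scaled per plate between neutral and stimulator controls; inactive = the rest.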
# Experiment: blockers of Ca2+-induced mitochondrial swelling – biochemical, isolated mouse mitochondria, absorbance, primary screen (AID 602449);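 also: 0% = DMSO wells given calcium and 100% = 1 mM EGTA wells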
# Settings: 30 min, at 10 µM, active compounds read high
row,SMILES,inhibition
1,O=C(COc1ccccc1Cl)N1N=C(c2cccs2)CC1c1ccco1 (centres undefined),-0.8%
2,Cc1ccc(C(=O)NCC(=O)O)s1,-1.7%
3,COCCCNC(=O)CN1C(=O)CSc2ccc(S(=O)(=O)N3CCOCC3)cc21,2.1%
4,O=C(O)CCCC(=O)Nc1ccc(Oc2cccc(C(F)(F)F)c2)nc1,0.9%
5,CCN(CC)S(=O)(=O)c1ccc(N(C)Cc2ccc(C(F)(F)F)cc2)nc1,94% (active)
6,O=C(Nc1ccccc1Cc1ccccc1)c1ccc2c(c1)SC1=NS(=O)(=O)CCN12,1.9%
7,O=S(=O)(NC(=S)Nc1ccccc1)c1ccc(F)cc1,-0.7%
8,CCN(C(=O)CSc1nnc(-c2ccc(OC(F)F)cc2)n1N)C1CCS(=O)(=O)C1 (centres undefined),-1.1%
9,COc1ccc(NC(=O)CN(C)C(=O)Cc2coc3cc(C)c(C)cc23)cc1,-0.3%
10,Cc1cccc(OCCNC(=O)CSc2ccc(C(F)(F)F)cc2[N+](=O)[O-])c1,80.1% (active)
11,O=C(Cc1cccc2ccccc12)NNC(=O)Nc1ccc(Cl)cc1,72.6% (active)
12,Cc1noc(C)c1COC(=O)c1cc2ccccc2cc1O,1%
13,Cc1cc([N+](=O)[O-])c(NC2CCCCC2)c([N+](=O)[O-])c1,0.6%
14,O=C(Nc1ccc(Cl)cc1)c1csc([C@@H]2O[C@H](CO)[C@H](O)[C@H](O)[C@H]2O)n1,-4.4%
15,Fc1ccc(COc2cccc(-c3n[nH]c(=S)o3)c2)cc1,8.5%
16,CC/C(O)=C1\C(=O)CC(C)(C)CC1=NCCc1nc2ccccc2[nH]1,-1.5%
17,N#Cc1c(NC(=O)CCCN2C(=O)c3ccccc3C2=O)oc(-c2ccccc2)c1-c1ccccc1,-0.2%
18,O=C(NCCOc1ccccc1Cl)C(=O)Nc1ccccc1,-1.3%
19,COc1ccc(C2(C)ON(c3ccccc3C(F)(F)F)C2=O)cc1 (centres undefined),-1.7%
20,COc1ccc(OC)c(C(O)c2ncc(-c3cccc(C(F)(F)F)c3)[nH]2)c1 (centres undefined),1%
21,N#Cc1c(-c2ccccc2)nc(SCc2cccc(C(F)(F)F)c2)[nH]c1=O,49.1%
22,CCOc1cc(-c2nc3cc(C)ccn3c2NCC2CCCO2)ccc1O (centres undefined),-0.2%
23,CCOC(=O)N1CCN(C(=O)C2CCCN(c3ncnc4c3sc3cccc(F)c34)C2)CC1 (centres undefined),20.7%
24,O=C(NCCNc1ccc([N+](=O)[O-])cc1)c1cccc2c(Br)cccc12,77.6% (active)

row,SMILES,inhibition
1,O=C1[C@@H]2C(c3cccnc3)=NO[C@@H]2C(=O)N1c1ccc(Cl)cc1Cl,2.7%
2,CCOC(=O)N1CCN(C(=O)C2CCN(S(=O)(=O)c3cc(Cl)ccc3OCC)CC2)CC1,-0.2%
3,CN(C)Cc1ccccc1C1(O)c2ccccc2CSc2ccccc21 (centres undefined),52.8% (active)
4,CC1(c2ccc3ccccc3c2)NC(=O)NC1=O (centres undefined),0.6%
5,S=C(Nc1cccc(Cl)c1)Nc1ccc2c(c1)OCCO2,53.6% (active)
6,Cc1cc(C)cc(OCC(=O)Nc2cc(NC(=O)COc3cc(C)cc(C)c3)cc(C(=O)O)c2)c1,1.6%
7,CCc1nc2c(OCc3ccccc3)cccn2c1N(C)C(=O)c1ccco1,0%
8,Cc1nc2c(OCc3ccc(Cl)cc3)cccn2c1N(C)Cc1cccs1,79.6% (active)
9,O=S(=O)(N1CCCCC1)N1CCNCC1,1.7%
10,Cc1cc(C)c(NC(=O)C[N+](C)(C)CC(O)COc2cccc3ccccc23)c(C)c1 (centres undefined),80.5% (active)
11,COc1cc2c(C(=O)N3CCN(C)CC3)c(CSc3ccccc3)n(C)c2cc1Br,-3.4%
12,NC[C@H](Cc1ccccc1)NCCc1cc(C(F)(F)F)cc(C(F)(F)F)c1,88.5% (active)
13,O=C(Nc1ccc(N2C(=O)c3cccc4cccc(c34)C2=O)cc1)c1ccc(N2CCCCC2)c([N+](=O)[O-])c1,1.1%
14,O=C(NCc1ccccn1)c1cnc2sccn2c1=O,-2.8%
15,CCOC(=O)c1cc2cc(-c3c(C(=O)OCC)oc4cc(O)cc(O)c4c3=O)ccc2o1,50.9% (active)
16,Cc1sc(NC(=O)C2=COCCO2)c(C#N)c1C,-0.9%
17,O=C(CCCN1C(=O)C2C3C=CC(C3)C2C1=O)N1CCN(c2ccccc2)CC1 (centres undefined),-1.6%
18,O=C(NCCOc1ccccc1F)Nc1ccc(Br)cc1,87.9% (active)
19,CCNCCC(=O)N1c2ccccc2Sc2ccc(NC(=O)OCC)cc21,75.6% (active)
20,C/C(=N\Nc1ccc(S(N)(=O)=O)cc1[N+](=O)[O-])c1cccs1,2.3%
21,C[C@@H](CN1CCC[C@H]1CN1C(N)=NC[C@@H]1Cc1ccccc1)N1C[C@@H](Cc2ccccc2)N(CCCC2CCCC2)C1=N,73.7% (active)
22,Cc1ccc(C2(C(F)(F)F)N=C3Sc4cc(C)cc(C)c4N3C(=O)N2)cc1 (centres undefined),5.4%
23,O=C(Nc1cccc(F)c1)c1coc(=O)c(Br)c1,92.1% (active)
24,COc1ccccc1N1CC(C(=O)Nc2nnc(SCC(=O)NC(C)C)s2)CC1=O (centres undefined),0.4%

row,SMILES,inhibition
1,O=C(COc1ccc(NC(=O)c2ccccc2[N+](=O)[O-])cc1)c1ccc(F)cc1,-1.1%
2,O=C(NC1CCN(Cc2ccccc2)CC1)c1cc(Br)c(Br)[nH]1,66.2% (active)
3,C[C@H](NC(=O)NCCc1ccccc1)C(=O)O,-2.9%
4,Cc1ccnc(NC(=O)CCC(=O)N(CC(=O)NCc2ccccc2)Cc2ccco2)c1,-0.3%
5,O=C(NCCNc1ccc([N+](=O)[O-])cc1Cl)c1ccccc1F,1%
6,O=C(Nc1cccc(F)c1)NC1CCCCCCC1,46.7%
7,CCOC(=O)c1sc2nc(C)nc(SCC(N)=O)c2c1C,0.2%
8,CCOc1ccc(NC(=O)CN(C)C(=O)CSc2ccccc2)cc1OCC,1%
9,O=C1CSC(=S)N1c1ccc(Cl)c(Cl)c1,2.2%
10,COc1ccc(C(=O)COC(=O)c2c(C)noc2C)cc1Cl,-2.4%
11,CCCCN1C(=O)C(=O)N(CC(=O)Nc2cccc(C(C)=O)c2)C1=O,0.4%
12,Cc1cc(C(=O)NC2CCN(Cc3ccccc3)CC2)n[nH]1,-1.6%
13,CC(C)C[C@H]1CN([C@@H](CC(C)C)CN2CCC[C@@H]2CN2C(=O)C(=O)NC[C@@H]2Cc2ccccc2)C(=O)C(=O)N1CCc1ccccc1,1.7%
14,O=C(Nc1ccc2c(c1)OCCO2)c1ccc(Cl)c(S(=O)(=O)N2CCCCC2)c1,9%
15,Cc1csc(NC(=S)Nc2cccc(Cl)c2)n1,64.4% (active)
16,Cc1ccc2c(c1)C1CN(C)CCC1N2C(=O)c1ccccc1NS(=O)(=O)c1ccc(F)cc1C (centres undefined),-0.2%
17,O=C(Cc1ccc(Cl)c(Cl)c1)Nc1ccc(SC(F)F)cc1,82% (active)
18,Cn1cnc(S(=O)(=O)N2C[C@@H](O)COC[C@@H]3O[C@H](CC(=O)NC4CCC4)CC[C@H]32)c1,-0.5%
19,CCCCNc1c(-c2cccc(Sc3ccc(OC)cc3)c2)nc2ccccn12,6.5%
20,CC(=O)NS(=O)(=O)c1ccc2c(c1)Cc1cc(S(=O)(=O)NC(C)=O)ccc1-2,0.4%
21,CC(=O)Nc1ccc(C(=O)OCC(=O)Nc2ccc([N+](=O)[O-])cc2C(F)(F)F)cc1,36.6%
22,Cc1cc(NC(=O)Nc2ccc(Cl)cc2)n(-c2ccccc2)n1,70.8% (active)
23,Cc1nc(N2CCN(c3ccccn3)CC2)c2c(C)c(C(=O)Nc3ccc(F)c(Cl)c3)sc2n1,16.7%
24,O=C1CS(=O)CN1c1ccc(Oc2ccccc2)cc1 (centres undefined),1.6%

row,SMILES,inhibition
1,CC1C/C(=N/NC(=O)c2cccs2)CC(C)(C)C1 (centres undefined),-1%
2,CCOc1ccc(S(=O)(=O)NCCCn2ccnc2)cc1NC(C)=O,-0.5%
3,Cc1ccc(S(=O)(=O)NCc2nc3ccccc3c(=O)n2N)cc1,1.2%
4,CCn1c(=O)n(CC)c2cc(N3CCCC3)c(NC(=O)c3ccccc3Br)cc21,0.5%
5,O=C(CN(Cc1ccccc1)C(=O)c1ccc2c(c1)OCCO2)NCc1ccc2c(c1)OCO2,-5.6%
6,NC(N)=N/N=C/c1ccc(Cl)c([N+](=O)[O-])c1,90.5% (active)
7,Cc1cccc(NC(=S)NCCc2ccc(F)cc2)c1C,0.7%
8,Cc1ccc(C)c(NC(=O)C2CC(=O)N(C(C)C)C2)c1 (centres undefined),-0.7%
9,c1ccc2cc3c(NCCN4CCOCC4)ccnc3cc2c1,1.4%
10,O=C(NCCc1ccccc1)C1CC1,-0.4%
11,Cc1ccc(-n2cc(CN(C)Cc3nccn3C)c(-c3cccc(C)c3)n2)cc1,0.5%
12,CCN1C(=O)[C@@H]2[C@@H](c3ccc(-c4cccc(Cl)c4)cc3)N3CCC[C@@]3(C(=O)OC)[C@@H]2C1=O,-1%
13,O=S(=O)(Nc1ccc(Cl)cn1)c1cnc(Cl)c(Br)c1,12.7%
14,CCOC(=O)N1CCC(NC(=O)C(NS(=O)(=O)c2ccc3c(c2)CCN3C(=O)CC)C(C)C)CC1 (centres undefined),-0.2%
15,COc1ccccc1N1CCN(Cc2ccc(OC)c3ccccc23)CC1,1.3%
16,CCc1ccc(NC(=O)N[C@H](C(=O)O)C(C)CC)cc1 (some centres undefined),-1.3%
17,COc1ccc(C(N)c2csc(NC(=O)Nc3cccc(C(F)(F)F)c3)n2)cc1 (centres undefined),0.9%
18,CCN1C[C@@H]2[C@@H]3C(=O)N(C)C(=O)[C@@H]3[C@](C)(C1=O)N2C(=O)c1ccccc1,-0.4%
19,COc1cccc(NC(=O)C(Sc2nnnn2C)c2ccccc2)c1 (centres undefined),-1.4%
20,O=C(Nc1nnc(S(=O)(=O)N2CCOCC2)s1)c1cccc(Br)c1,4.6%
21,COc1ccc(CNC(=O)C(=O)N2CCC3(CC2)OCCN3S(=O)(=O)c2ccc(C)cc2)cc1,0.1%
22,COc1cc(S(=O)(=O)Nc2ncn[nH]2)ccc1Cl,-1.7%
